Holding throughout (assay): NCI-60 one-dose screen, 48 h (100 = growth as untreated, 0 = no growth, -100 = all killed)
Conditions in all cases: 10 µM

In assay [1] the test system is HT29 colon.
Assay [2] relates to SNB-75 CNS.
In assay [3] the test system is SNB-19 CNS.
The subject of assay [4] is PC-3 prostate.
Assay [5] has as its system SK-MEL-5 melanoma.
Assay [6] concerns UACC-62 melanoma.
The subject of assay [7] is LOX IMVI melanoma.
Assay [8] relates to SK-MEL-28 melanoma.
Assay [9] concerns SK-MEL-2 melanoma.
Assay [10] relates to SN12C renal.
For assay [11], the system named is UO-31 renal.
Assay [12] relates to TK-10 renal.
In assay [13] the test system is ACHN renal.
Assay [14] relates to CAKI-1 renal.
Assay [15] has as its system A498 renal.
Assay [16] has as its system CCRF-CEM leukemia.
The subject of assay [17] is MOLT-4 leukemia.
Assay [18] has as its system SR leukemia.
Assay [19] concerns EKVX NSCLC.

About 83,000 compounds went through this panel and 20% of them were active in at least one assay; those are over-represented in the sample as a whole.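 How to read the values: 0–100, growth inhibition (40 = 60% inhibited); 0, no net growth; -100 to 0, cell death (-40 = 40% of starting cells died; -100 = all dead).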 Values without a mark were called inactive. Calls of active or inactive are those of the source. The calls were made as follows: active = growth percent below 10; inactive = the rest.

With `Fc1ccc2nc(-c3nc(-c4ccccc4)n4ccccc34)[nH]c2c1`, the growth is -52.6% (active) in assay [1]; -44.1% (active) in [2]; -36.5% (active) in assay [3]; -71% (active) in [4]; 4% (active) in assay [5]; 3.95% (active) in assay [6]. In addition, the growth in [7] was 15.2%; in [8], -9.19% (active); in [9], -30.3% (active); in assay [10], 16.9%; in [11], -32.9% (active); in assay [12], -30.2% (active). The growth is 10.1% in [13]; -0.279% (active) in [14]; -16.8% (active) in assay [15]; 53.3% in assay [16]; 39.8% in [17]; 38% in assay [18].

With `N=C(N)c1ccc(-c2ccc(-c3cccs3)s2)cc1`, the growth is -53.8% (active) in assay [1]; 70.9% in assay [2]; 109% in assay [3]; 78% in assay [4]; 31.4% in assay [5]; 40.4% in assay [6]. The growth in [7] was -81.7% (active); in assay [8] it was 37.7%; in assay [9], 99%; in assay [10] it was 85.9%; in assay [11], 17.1%; in assay [12], 67.8%. Further, the growth in assay [13] is 85.8%; in [14] it was 85.2%; in [15] it was -25.9% (active); in [16], -36.1% (active); in [17], -48.6% (active); in [18], -35.6% (active).

In the case of `COc1cc(Cl)cc(-c2nn(-c3cccc(NC(=O)Nc4cc(C(F)(F)F)cc(C(F)(F)F)c4)c3)cc2-c2ccncc2)c1`, the growth in [1] is 3.93% (active); in [2], 11.3%; in assay [3] it was 26.1%; in assay [4], -6.27% (active); in assay [5], -79.4% (active); in assay [6] it was -21.2% (active). Besides, the growth in assay [7] was -24% (active); in assay [8], 6.55% (active); in assay [9], -38.1% (active); in assay [10] it was 9.32% (active); in assay [11], -0.18% (active); in assay [12] it was 30.3%. Further, the growth is 10.3% in assay [13]; 8.99% (active) in [14]; -21.6% (active) in assay [15]; -22% (active) in assay [16]; -24.6% (active) in assay [17]; -37.9% (active) in assay [18].

`CS(=O)(=O)Nc1ccc(Nc2c3ccccc3nc3cc([N+](=O)[O-])ccc23)cc1`: the growth was 11.8% in [1]; 41.3% in assay [2]; 43.3% in [3]; 44.4% in [4]; 13.5% in assay [5]; 32.2% in assay [6]. For the same compound, the growth was -27.1% (active) in [7]; 43.4% in assay [8]; 23.3% in assay [9]; 20.3% in assay [10]; 16.6% in assay [11]; 16% in assay [12]. For the same compound, the growth in assay [13] is 12.6%; in [15] it was 45.4%; in [16], 2.39% (active); in [17], 4.17% (active).

For `O=C1CC[C@@H]2CCCC[C@@H]2C1`, the growth in [1] is 107%; in assay [2], 95.2%; in assay [3] it was 102%; in [4], 85.3%; in assay [5], 110%; in [6], 94.6%. Besides, the growth in [7] was 101%; in assay [8], 112%; in [19], 99.1%; in assay [10], 95.9%; in [11], 75.2%; in assay [12], 114%. Also, the growth in [13] was 100%; in [15] it was 108%; in assay [17] it was 96.5%; in [18], 94.7%.

On to `COc1ccc(-c2nc(-c3nc4cc(Cl)c(Cl)cc4[nH]3)c3ccccn23)cc1`, for which the growth is 51.4% in assay [1]; -29.1% (active) in assay [2]; 50.5% in [3]; 57% in [4]; 48.3% in assay [5]; 88.9% in assay [6]. For the same compound, the growth in assay [7] was 43.6%; in assay [8], 62.2%; in assay [9] it was 58.1%; in [10], 81.8%; in assay [11] it was 36%; in assay [12], 2.57% (active). Moreover, the growth in assay [13] was 28.5%; in assay [14], 43.5%; in [15], 41.5%; in assay [16], 79.1%; in assay [17] it was 77.3%; in [18], 45.6%.

On to `C#Cc1ccc(-n2c(/C=C/c3ccc(O)c(OC)c3)nc3ncccc3c2=O)cc1`, for which the growth in [1] was 112%; in assay [2], 55.9%; in assay [3] it was 96.2%; in [4], 81.2%; in assay [5], 94.2%; in [6], 104%. The growth in assay [7] was 93.5%; in [8] it was 97.9%; in [9], 85.7%; in [10] it was 98.4%; in assay [11] it was 73.9%; in assay [12], 139%. Moreover, the growth in assay [13] was 97.3%; in assay [14] it was 96%; in assay [15], 94%; in assay [16] it was 91.4%; in assay [17], 86.1%; in assay [18] it was 80.9%.

On to `COc1ccc2c(c1)C(=O)c1c-2c(OCCN(C)C)nc2ccccc12`, for which the growth in [1] was 12.2%; in [2] it was 47.2%; in [3] it was 42.9%; in assay [4] it was 47.2%; in assay [5], 37.4%; in assay [6], 52.4%. The growth was -41.8% (active) in [7]; 64.9% in [8]; 16.5% in assay [9]; 44.7% in [19]; 34.7% in assay [10]; -4.51% (active) in assay [11]. Moreover, the growth is 43.3% in assay [12]; 9.68% (active) in [13]; 14.6% in assay [14]; 65.8% in assay [15]; 20.9% in [16]; 4.41% (active) in assay [17]. In assay [18], the growth is 1.16% (active).

Source of the values: PubChem BioAssay (NCI).
